The panel holds about 79,000 compounds, 15% with a hit somewhere; the sample as a whole holds those more often. Unmarked numbers belong to inactive results. The source made the active and inactive calls. Rule as the data show it: active = growth inhibition above about 70%; inactive = the rest. Where a SMILES comes first, the peptide text is derived from it. [ ]: non-standard residue; d: D form. ξ: configuration not given here. ξP = O=C(O)C1CCCN1

Assay [1] is described as follows: NCI Yeast Anticancer Drug Screen. Data for the rad50 strain (AID 155).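 Also: 0% = growth of vehicle-only cultures of the same strain.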 As to conditions: S. cerevisiae rad50 strain growth inhibition; at 50.0 µM; hits give high values. The procedure, abridged:
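Vehicle-treated cultures provide the reference for the growth inhibition reported for compound-exposed, repair-deficient yeast.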

Assay [2] can be described thus: NCI Yeast Anticancer Drug Screen. Data for the mec2-1 strain (AID 157). As to conditions: S. cerevisiae mec2-1 strain, at 50.0 µM, hits give high values. The procedure, abridged: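 Using mec2-1 yeast: add compound, measure growth, express inhibition versus vehicle-treated cultures.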
Assay [3] is described as follows: NCI Yeast Anticancer Drug Screen. Data for the sgs1 mgt1 strain (AID 161).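 Also: 0% = growth of cultures given vehicle only.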 The conditions noted are these: S. cerevisiae sgs1 mgt1 strain, at 50.0 µM, hits give high values. The procedure, abridged: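 Growth of a repair-deficient yeast mutant was monitored after compound treatment and expressed as inhibition relative to vehicle-treated cultures.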
Assay [4] in a line: NCI Yeast Anticancer Drug Screen. Data for the cln2 rad14 strain (AID 165).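 Also: 0% = growth equal to vehicle treated cultures.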 The conditions noted are these: S. cerevisiae cln2 rad14 strain, at 50.0 µM, hits give high values. The procedure, abridged: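 Yeast strain cln2 rad14, bearing defects in cell cycle control and DNA repair, serves as the test system; values reflect growth inhibition compared with vehicle.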
Assay [5] can be described thus: NCI Yeast Anticancer Drug Screen. Data for the bub3 strain (AID 167). As to conditions: S. cerevisiae bub3 mutant strain, at 50.0 µM, hits give high values. The procedure, abridged:
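Mutant yeast screening strain plus compound; vehicle-treated cultures serve as the 0% inhibition reference.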

Assay [6] is described as follows: NCI Yeast Anticancer Drug Screen. Data for the mlh1 rad18 strain (AID 175). The conditions noted are these: S. cerevisiae mlh1 rad18 strain growth inhibition; at 50.0 µM; hits give high values. The essentials:
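Steps: expose repair-defective yeast to compound; measure growth; express inhibition against vehicle-treated controls.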

For the molecule `CC(=O)C1CN(C)CCC1=O` (stereo unspecified), the growth inhibition is -20% in assay [1]; -4.55% in assay [2]; -19.8% in assay [3]; -11.2% in assay [4]; -13.7% in assay [5]; 16.9% in assay [6].
For `CCCCC(CC)COS(=O)(=O)O` (stereo unspecified), the growth inhibition in assay [1] was -16.3%; in assay [2], 2.25%; in assay [3], -30.9%; in assay [4], -42%; in assay [5] it was -27%; in assay [6], -42%.
On to `CN(C)NC(=S)NC12CC3CC(CC(C3)C1)C2`, for which the growth inhibition in assay [1] is -15.3%; in assay [2] it was -5.25%; in assay [3], -10.2%; in assay [4], -18.9%; in assay [5] it was -2.8%; in assay [6], 11.8%.
On to `NC(=O)N(CCO)/N=C/c1ccc([N+](=O)[O-])o1`, for which the growth inhibition is 42.3% in assay [1]; 15.7% in assay [2]; 54.8% in assay [3]; 17.9% in assay [4]; 33.6% in assay [5]; 59.9% in assay [6].
As to `COc1ccc(/C=C2\CCC(Cc3ccccc3)(CN(C)C)C2=O)cc1` (stereo unspecified), the growth inhibition in assay [1] is 19.6%; in assay [2], -15.3%; in assay [3], 25.3%; in assay [4], 3.7%; in assay [5], -11.8%; in assay [6], -72.4%.
As for `CCOC(=O)c1cc2cc(Br)ccc2[nH]1`, the growth inhibition in assay [1] is 2%; in assay [2], -24%; in assay [3], 8.5%; in assay [4] it was 5.9%; in assay [5], -2.7%; in assay [6], 20.4%.
In the case of `CC(=O)Nc1ccc(/C=N\NC(=S)Nc2ccc(F)cc2)cc1`, the growth inhibition is -13.4% in assay [1]; -12.7% in assay [2]; -3.9% in assay [3]; -53.1% in assay [4]; 4.65% in assay [5]; -18.8% in assay [6].
Consider `COc1cc(CN(c2ccccc2C(=O)O)S(=O)(=O)c2ccc(C)cc2)ccc1[N+](=O)[O-]`, for which the growth inhibition is 43.9% in assay [1]; 2.65% in assay [2]; 38.2% in assay [3]; -19.6% in assay [4]; -4.5% in assay [5]; 35.6% in assay [6].
Turning to `COc1ccc(N2C(=O)C3c4[nH]c5ccccc5c4C4CC(C)CC(C)C4C3C2=O)cc1` (stereo unspecified), the growth inhibition is 53% in assay [1]; 0.65% in assay [2]; 8.85% in assay [3]; -25.2% in assay [4]; 41% in assay [5]; 14.7% in assay [6].
For `O=C(NCC1CC1)c1ccccc1NC(=O)c1cc2ccccc2oc1=O`, the growth inhibition was -7.9% in assay [1]; -8.25% in assay [2]; 8.4% in assay [3]; 9.85% in assay [4]; 18.7% in assay [5]; 19.8% in assay [6].
Regarding `O=C1OC(c2cccc(Cl)c2)=N/C1=C\c1cccc([N+](=O)[O-])c1`, the growth inhibition in assay [1] is 15.5%; in assay [2] it was 12.3%; in assay [3] it was 24.6%; in assay [4], 18.9%; in assay [5], 17.6%; in assay [6], 2%.
As to `N#Cc1ccc(OCCSCCCCCCCCCCSCCOc2ccc(C#N)cc2)cc1`, the growth inhibition is -16.8% in assay [1]; -20.9% in assay [2]; -19.8% in assay [3]; -6.05% in assay [4]; -1% in assay [5]; -15.8% in assay [6].
`CCOCCN(CCOCC)c1ncnc2[nH]ncc12`: the growth inhibition was 9.15% in assay [1]; 5.15% in assay [2]; 9.95% in assay [3]; -25.2% in assay [4]; 21.6% in assay [5]; 10.6% in assay [6].
`Cc1ccc2ccccc2c1CP(=O)(O)O`: the growth inhibition was -18.9% in assay [1]; -11.1% in assay [2]; -10.4% in assay [3]; -10.6% in assay [4]; 15.2% in assay [5]; -31.4% in assay [6].
In the case of `O=C(CI)Nc1ccc(Cl)c(Cl)c1`, the growth inhibition in assay [1] was 99.7% (active); in assay [2] it was 99.3% (active); in assay [3], 99.8% (active); in assay [4], 99.6% (active); in assay [5] it was 99.8% (active); in assay [6] it was 99.7% (active).
In the case of `CC1=CC(=O)C(C(C)C)=CC1=O`, the growth inhibition in assay [1] was -9.55%; in assay [2], 7.25%; in assay [3], -4.25%; in assay [4], 22.6%; in assay [5], 4.7%; in assay [6], 0.5%.
`COc1cc(Cl)ccc1NC(=O)Oc1ccc(-c2ccccc2)cc1Cl`: the growth inhibition in assay [1] was 65.8%; in assay [2] it was 99.5% (active); in assay [3], 99.5% (active); in assay [4], 99% (active); in assay [5], 99.2% (active); in assay [6], 99.4% (active).
`COC(=O)C1c2ccccc2CC(=O)N1N` (stereo unspecified): the growth inhibition in assay [1] was -2.7%; in assay [2] it was -8.5%; in assay [3], -20.6%; in assay [4], 8.25%; in assay [5] it was 7.05%; in assay [6] it was 9.15%.
On to `NCC(=O)N1CCCC1C(=O)NCC(=O)NCC(=O)O` (stereo unspecified) (H-G[ξP]GG-OH), for which the growth inhibition in assay [1] is 11.6%; in assay [2] it was 0.95%; in assay [3] it was 4.8%; in assay [4], -32%; in assay [5], -16.9%; in assay [6] it was 3.15%.
As for `CSc1nc(N)n2nc(C)cc2n1`, the growth inhibition in assay [1] is -9.3%; in assay [2] it was -13.7%; in assay [3] it was 10.2%; in assay [4], 6.9%; in assay [5], 33.3%; in assay [6], -3.8%.
Consider `CCOc1ccc(NC(=S)NC=C(C(N)=O)C(N)=O)cc1`, for which the growth inhibition in assay [1] was -47.3%; in assay [2], -41.3%; in assay [3] it was -10.7%; in assay [4], 19.2%; in assay [5], 3.9%; in assay [6], -22.6%.

The record behind these values is PubChem BioAssay (NCI).
